HIF-2a block – inhibitors of HIF-2a. inhibition, % at 18.8 µM. 360,000 compounds, 0.72% hits. 786-0 RCC cells HIF-2a reporter, luciferase luminescence, overnight. AID 624352;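 active = inhibition of the luminescence signal of 40% or more relative to plate controls, in a single-dose primary screen at 18.75 µM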
ABHD5 PLIN5 PPI – inhibitors of human ABHD5-perilipin-5 interaction; Q00G26+Q8WTS1; Split G. princeps luciferase complementation, luminescence, 4 h; inhibition, % at 4 µM; 360,000 compounds, 0.78% hits; AID 602281;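 active = inhibition above the mean inhibition across every tested compound plus 3 SD, cut at about 22% in these data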
Target sequence (Q00G26 whole entry, looked up): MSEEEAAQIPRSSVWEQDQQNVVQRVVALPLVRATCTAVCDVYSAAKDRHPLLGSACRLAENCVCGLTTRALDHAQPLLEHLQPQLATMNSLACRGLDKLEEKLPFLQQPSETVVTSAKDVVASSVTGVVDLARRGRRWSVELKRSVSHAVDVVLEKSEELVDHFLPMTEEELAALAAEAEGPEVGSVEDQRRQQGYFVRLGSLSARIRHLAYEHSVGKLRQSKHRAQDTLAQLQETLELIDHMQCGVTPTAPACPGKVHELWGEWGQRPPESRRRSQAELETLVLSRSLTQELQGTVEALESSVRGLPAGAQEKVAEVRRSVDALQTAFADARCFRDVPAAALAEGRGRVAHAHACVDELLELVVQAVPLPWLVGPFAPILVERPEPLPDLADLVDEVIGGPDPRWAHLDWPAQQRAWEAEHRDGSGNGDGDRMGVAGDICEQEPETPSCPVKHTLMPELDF
Target sequence (Q8WTS1 whole entry, looked up): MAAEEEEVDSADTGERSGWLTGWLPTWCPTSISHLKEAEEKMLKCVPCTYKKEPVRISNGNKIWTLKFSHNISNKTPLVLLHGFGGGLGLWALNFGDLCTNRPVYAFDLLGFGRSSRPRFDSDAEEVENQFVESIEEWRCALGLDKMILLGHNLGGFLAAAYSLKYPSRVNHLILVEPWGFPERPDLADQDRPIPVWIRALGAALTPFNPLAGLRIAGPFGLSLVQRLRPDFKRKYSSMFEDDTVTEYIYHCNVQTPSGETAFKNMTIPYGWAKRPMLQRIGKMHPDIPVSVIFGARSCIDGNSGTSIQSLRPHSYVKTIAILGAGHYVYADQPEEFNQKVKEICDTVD
KKLEB tox – counter-screen for CF NF-kB inhibitors: cytotoxicity; KKLEB CF airway cells viability, ATPlite luminescence, overnight; active compounds read low; cells stimulated with P. aeruginosa culture filtrate; activity change (cytotoxicity), % at 5 µM; 360,000 compounds, 0.36% hits;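 active = corrected activity change at or below -50% at 5 µM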
Mdm2 MdmX PPI – inhibitors of human Mdm2/MdmX interaction; SaOS-2 split-luciferase Mdm2/MdmX complementation, luminescence; inhibition, % at 8 µM; 330,000 compounds, 3% hits; AID 485346;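 active = inhibition of at least 50% at 8 µM in the primary screen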
CF NFkB inh – cystic fibrosis NF-kB activation inhibition; KKLEB NF-kB-GFP reporter, PAF-induced, GFP fluorescence overnight; inhibition, % at 5 µM; 360,000 compounds, 0.86% hits; AID 588850;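 active = at least 50% inhibition at 5 µM, scaled per plate between neutral and stimulator controls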;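 also: PAF is a Pseudomonas aeruginosa culture filtrate used as stimulus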
Peg3 prom inh – inhibitors of Peg3 promoter; HeLa PEG-Prom luciferase reporter, luminescence, overnight; inhibition, % at 20 µM; 360,000 compounds, 1.7% hits; AID 588405;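 active = inhibition of at least 50% at 20 µM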
Mdm2 MdmX conf – human Mdm2/MdmX binding inhibition, confirmed; 10,000 compounds, 55% hits; AID 489028; luminescent assay; inhibition, % at 8 µM; shares compounds with Mdm2 MdmX PPI; in the data active = inhibition above about 40%
FLuc counter – counter-screen for Mdm2/MdmX inhibitors: full-length luciferase. 6,200 compounds, 77% hits. inhibition, % at 8 µM. SaOS-2 full-length luciferase counterscreen, luminescence. shares compounds with Mdm2 MdmX PPI;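 active = mean inhibition at 8 µM reaching about 37%, which flags the compound as non-specific, limit read from the data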;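 also: p53-null SaOS-2 cells with luciferase driven by a doxycycline-inducible promoter; compound on cells about two nights before reading with doxycycline added after day one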
Numbers stand for hits; . = inactive; / = no result given. This is a sample that favours compounds with a hit; in the whole collection about 4.6% have one here.

SMILES	HIF-2a block	ABHD5 PLIN5 PPI	KKLEB tox	Mdm2 MdmX PPI	CF NFkB inh	Peg3 prom inh	Mdm2 MdmX conf	FLuc counter
COc1ccc(NS(=O)(=O)c2cc(NC(=O)c3sccc3C)ccc2N2CCOCC2)cc1	.	.	.	57	.	.	64	64
c1ccc(Nc2nc(N3CCCCC3)nc(N3CCCCC3)n2)cc1	.	.	.	.	.	.	/	/
CC1CCN(Cc2c(O)ccc3c(=O)c(-c4nc5ccccc5s4)c(N)oc23)CC1	.	.	.	51	.	.	.	/
CCC1CCCCN1C(=O)CCCOc1ccccc1 (stereo not drawn)	.	.	.	.	.	.	/	/
NC(=O)c1ccsc1NC(=O)c1ccc(S(=O)(=O)N2CCCc3ccccc32)cc1	.	.	.	59	.	.	.	/
COc1ccc(/C=N/NC(=O)c2cc3cc(OC)c(OC)cc3[nH]2)cc1	.	.	.	.	.	.	/	/
Cc1ccc(Nc2nc(N)nc(CSc3nnc(-c4ccncc4)o3)n2)cc1	.	.	.	67	.	.	.	/
Nc1c(C(=O)CSc2nnc(Cc3ccccc3)o2)c(=O)[nH]c(=O)n1C1CC1	.	.	.	.	.	.	/	/
COc1ccccc1N1CCN(C(=O)c2oc3ccc(Br)cc3c2C)CC1	.	.	.	57	.	.	58	54
CCc1cc2c3c(c1)C1(C(=O)N3C(C)(C)C=C2C)C(C#N)=C(N)Oc2[nH]c(=O)[nH]c(=O)c21 (stereo not drawn)	.	.	.	57	.	.	41	81
Cc1cc(C(=O)Nc2ccc(Cl)cc2)c(C)n1-c1ccccc1	73	.	-68	89	.	87	89	.
CCOC(=O)c1ccccc1NC(=O)CSC(C)C(=O)Nc1cc(C)on1 (stereo not drawn)	.	.	.	.	.	.	/	/
CCc1nnc(NC(=O)C2CCN(S(=O)(=O)c3ccc(C)cc3)CC2)s1	.	.	.	53	.	.	.	/
O=C(/C=C/c1ccccc1)NC(=S)Nc1ccc2c3c(cccc13)CC2	.	.	.	59	.	.	.	/
Cc1cccc(C)c1NC(=O)C(c1ccccc1OC(F)(F)F)N1CCN(C)CC1 (stereo not drawn)	.	.	/	/	/	/	/	/
CCCc1nc(SCC(=O)NC2CC2)c2c(C)c(C)sc2n1	.	.	.	.	.	.	/	/
O=[N+]([O-])c1ccc(/C=N/n2cnc3ccccc32)s1	.	.	.	70	.	.	60	.
COc1ccc(C(=O)c2cn(-c3cccc(Br)c3)nc2C(C)=O)cc1	.	.	.	.	.	.	/	/
COc1ccc(-c2ccc(C(=O)Nc3cccc(C(F)(F)F)c3)c3occc23)c(C)c1	.	.	.	/	.	.	/	/
CCOC(=O)c1c(NC(=O)CN2C(=O)C(=O)N(CC(C)C)C2=O)sc(C)c1CC	.	.	.	.	.	.	/	/
O=C(N/N=C/c1ccc([N+](=O)[O-])o1)c1cc(-c2cccc(Br)c2)nc2ccccc12	.	.	.	50	.	.	.	/
C[C@H](CO)N1C[C@H](C)[C@H](CN(C)C(=O)c2ccc3ccn(C)c3c2)OCc2cnnn2CCCC1=O	.	.	.	/	.	.	/	/
CCN(CC)C(=O)c1oc2ccc(S(=O)(=O)N3CC(C)CC(C)C3)cc2c1C (stereo not drawn)	.	.	.	.	.	.	/	/
COc1ccccc1CC(=O)NNC(=O)c1ccco1	.	.	.	.	.	.	/	/
Cc1ccc(NC(=O)c2cc(C)n(-c3cccc(C)c3)c2C)cc1	.	.	.	.	.	.	/	/
Cc1nnc(NC(=O)CSc2nc(C(C)C)nc3ccccc23)s1	.	.	.	76	.	.	63	44
CCN(CC)CCNC(=O)c1[nH]c2ccc(OCc3ccccc3)cc2c1C	.	.	.	61	.	.	.	69
O=C(Nc1ccc2c(c1)CCCN2C(=O)c1ccco1)c1cc([N+](=O)[O-])ccc1Cl	.	.	.	82	.	.	82	68

High-throughput results (PubChem BioAssay)
